Data as given in PMC8384837, “Expanding the binding specificity for RNA recognition by a PUF domain”.

Assays:
Assay in all cases: yeast three-hybrid, YBZ-1, SC-Leu-His + 0.5 mM 3-AT, 4 days
Settings in all cases: tags: N-Gal4 AD-HA kept; label: inside an RPR1-promoter hybrid RNA with tandem MS2 sites; ssRNA
[1] = target: PUM1 PUF domain R2-RRG (Homo sapiens, UniProt Q14671 828-1176, N899R;Y900R;Q903G)
Outline: (§1)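 The interaction score is the log change in variant frequency from input to selection. Scores were computed in log2 with a pseudocount of 1 for absent variants, using Illumina sequencing of PCR-amplified repeat regions. The input came from four days on SC-Leu and the selection from four days on SC-Leu-His + 0.5 mM 3-AT. The cells were strain YBZ-1 (LexA–MS2 coat fusion, HIS3 reporter) co-expressing Pumilio-1 PUF domain libraries and matching RNA elements from a centromeric plasmid.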

[2] = target: PUM1 PUF domain R4-TPC (Homo sapiens, UniProt Q14671 828-1176, N971T;H972P;Q975C)
Outline: as §1

[3] = target: PUM1 PUF domain R7-KWR (Homo sapiens, UniProt Q14671 828-1176, S1079K;N1080W;E1083R)
Outline: as §1

[4] = target: PUM1 PUF domain R1-ERV (Homo sapiens, UniProt Q14671 828-1176, S863E;Q867V)
Outline: as §1

[5] = target: PUM1 PUF domain R5-RDR (Homo sapiens, UniProt Q14671 828-1176, C1007R;R1008D;Q1011R)
Outline: as §1

[6] = target: PUM1 PUF domain R5-KRW (Homo sapiens, UniProt Q14671 828-1176, C1007K;Q1011W)
Outline: as §1

[7] = target: PUM1 PUF domain R5-KCV (Homo sapiens, UniProt Q14671 828-1176, C1007K;R1008C;Q1011V)
Outline: as §1

[8] = target: PUM1 PUF domain R3-LWG (Homo sapiens, UniProt Q14671 828-1176, C935L;R936W;Q939G)
Outline: as §1

[9] = target: PUM1 PUF domain R5-QAK (Homo sapiens, UniProt Q14671 828-1176, C1007Q;R1008A;Q1011K)
Outline: as §1

[10] = target: PUM1 PUF domain R5-LNR (Homo sapiens, UniProt Q14671 828-1176, C1007L;R1008N;Q1011R)
Outline: as §1

[11] = target: PUM1 PUF domain R5-RFM (Homo sapiens, UniProt Q14671 828-1176, C1007R;R1008F;Q1011M)
Outline: as §1

[12] = target: PUM1 PUF domain R5-QCH (Homo sapiens, UniProt Q14671 828-1176, C1007Q;R1008C;Q1011H)
Outline: as §1

[13] = target: PUM1 PUF domain R8-PKR (Homo sapiens, UniProt Q14671 828-1176, N1122P;Y1123K;Q1126R)
Outline: as §1

[14] = target: PUM1 PUF domain R8-GWR (Homo sapiens, UniProt Q14671 828-1176, N1122G;Y1123W;Q1126R)
Outline: as §1

[15] = target: PUM1 PUF domain R5-IHE (Homo sapiens, UniProt Q14671 828-1176, C1007I;R1008H;Q1011E)
Outline: as §1

[16] = target: PUM1 PUF domain R3-GYW (Homo sapiens, UniProt Q14671 828-1176, C935G;R936Y;Q939W)
Outline: as §1

[17] = target: PUM1 PUF domain R7-QNE (Homo sapiens, UniProt Q14671 828-1176, S1079Q)
Outline: as §1

[18] = target: PUM1 PUF domain R3-TRG (Homo sapiens, UniProt Q14671 828-1176, C935T;Q939G)
Outline: as §1

[19] = target: T1, PUM1 PUF domain R6-VYQ (Homo sapiens, UniProt Q14671 828-1176, N1043V)
T1 sequence: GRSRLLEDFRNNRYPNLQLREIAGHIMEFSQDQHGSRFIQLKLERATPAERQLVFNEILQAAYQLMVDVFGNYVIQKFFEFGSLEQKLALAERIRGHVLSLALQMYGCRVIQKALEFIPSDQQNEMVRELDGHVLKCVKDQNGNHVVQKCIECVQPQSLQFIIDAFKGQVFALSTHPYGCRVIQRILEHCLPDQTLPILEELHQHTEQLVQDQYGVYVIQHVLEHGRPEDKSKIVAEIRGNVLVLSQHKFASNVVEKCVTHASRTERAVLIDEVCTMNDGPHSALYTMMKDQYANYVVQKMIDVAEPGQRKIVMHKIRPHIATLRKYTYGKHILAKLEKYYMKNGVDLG
Outline: as §1

[20] = target: PUM1 PUF domain R7-LWG (Homo sapiens, UniProt Q14671 828-1176, S1079L;N1080W;E1083G)
Outline: as §1

For “GGCUAGAACUAGUGGAUCCCCCGGCGCCCGGCGGCUCGAGCCCGGGUAAGUGUAAAGAGUCUGCAUGCCGCCGGGCGCCAUGCCUGCAGGUCGACUCUAGAAAACAUG”, the binding signal [1] was 2.19 log2 enrichment (interaction score).
For “GGCUAGAACUAGUGGAUCCCCCGGCGCCCGGCGGCUCGAGCCCGGGUAAGUGUAUAUAGUCUGCAUGCCGCCGGGCGCCAUGCCUGCAGGUCGACUCUAGAAAACAUG”, the binding signal [2] was 5.59 log2 enrichment (interaction score).
With “GGCUAGAACUAGUGGAUCCCCCGGCGCCCGGCGGCUCGAGCCCGGGUAAGUAUAAAUAGUCUGCAUGCCGCCGGGCGCCAUGCCUGCAGGUCGACUCUAGAAAACAUG” the binding signal [3] was 2.7 log2 enrichment (interaction score).
In the case of “GGCUAGAACUAGUGGAUCCCCCGGCGCCCGGCGGCUCGAGCCCGGGUAAGUGUAAAUCGUCUGCAUGCCGCCGGGCGCCAUGCCUGCAGGUCGACUCUAGAAAACAUG”, the binding signal [4] is reported as 5.04 log2 enrichment (interaction score).
For “GGCUAGAACUAGUGGAUCCCCCGGCGCCCGGCGGCUCGAGCCCGGGUAAGUGUCAAUAGUCUGCAUGCCGCCGGGCGCCAUGCCUGCAGGUCGACUCUAGAAAACAUG”, the binding signal [5] was 3.41 log2 enrichment (interaction score), the binding signal [6] was 2.58 log2 enrichment (interaction score) and the binding signal [7] was 2.63 log2 enrichment (interaction score).
“GGCUAGAACUAGUGGAUCCCCCGGCGCCCGGCGGCUCGAGCCCGGGUAAGUGUAAGUAGUCUGCAUGCCGCCGGGCGCCAUGCCUGCAGGUCGACUCUAGAAAACAUG” was tested, and the binding signal [8] was 6.06 log2 enrichment (interaction score).
For “GGCUAGAACUAGUGGAUCCCCCGGCGCCCGGCGGCUCGAGCCCGGGUAAGUGUUAAUAGUCUGCAUGCCGCCGGGCGCCAUGCCUGCAGGUCGACUCUAGAAAACAUG”, the binding signal [9] was 3.34 log2 enrichment (interaction score), the binding signal [10] was 4.82 log2 enrichment (interaction score) and the binding signal [11] was 4.36 log2 enrichment (interaction score). The binding signal [7] was 1.51 log2 enrichment (interaction score).
In the case of “GGCUAGAACUAGUGGAUCCCCCGGCGCCCGGCGGCUCGAGCCCGGGUAAGUGUGAAUAGUCUGCAUGCCGCCGGGCGCCAUGCCUGCAGGUCGACUCUAGAAAACAUG”, the binding signal [5] is reported as 2.62 log2 enrichment (interaction score) and the binding signal [12] is reported as 3.31 log2 enrichment (interaction score).
“GGCUAGAACUAGUGGAUCCCCCGGCGCCCGGCGGCUCGAGCCCGGGUAAGUGUAAAUAGUCUGCAUGCCGCCGGGCGCCAUGCCUGCAGGUCGACUCUAGAAAACAUG” was tested, and the binding signal [13] was 2.74 log2 enrichment (interaction score), the binding signal [14] was 5.13 log2 enrichment (interaction score) and the binding signal [10] was 1.95 log2 enrichment (interaction score). For the same sequence, the binding signal [15] was 3.04 log2 enrichment (interaction score), the binding signal [8] was 2.39 log2 enrichment (interaction score) and the binding signal [16] was 5.68 log2 enrichment (interaction score). For the same sequence, the binding signal [17] was 4.09 log2 enrichment (interaction score), the binding signal [18] was 3.15 log2 enrichment (interaction score) and the binding signal [19] was 4.06 log2 enrichment (interaction score). For the same sequence, the binding signal [2] was 4.17 log2 enrichment (interaction score) and the binding signal [11] was 1.2 log2 enrichment (interaction score).
With “GGCUAGAACUAGUGGAUCCCCCGGCGCCCGGCGGCUCGAGCCCGGGUAAGUCUAAAUAGUCUGCAUGCCGCCGGGCGCCAUGCCUGCAGGUCGACUCUAGAAAACAUG” the binding signal [20] was 2.65 log2 enrichment (interaction score) and the binding signal [3] was 5.09 log2 enrichment (interaction score).
In the case of “GGCUAGAACUAGUGGAUCCCCCGGCGCCCGGCGGCUCGAGCCCGGGUAAGUGUAAUUAGUCUGCAUGCCGCCGGGCGCCAUGCCUGCAGGUCGACUCUAGAAAACAUG”, the binding signal [8] is reported as 3.8 log2 enrichment (interaction score) and the binding signal [16] is reported as 2.62 log2 enrichment (interaction score).
“GGCUAGAACUAGUGGAUCCCCCGGCGCCCGGCGGCUCGAGCCCGGGUAAGUGUACAUAGUCUGCAUGCCGCCGGGCGCCAUGCCUGCAGGUCGACUCUAGAAAACAUG” was tested, and the binding signal [2] was 5.9 log2 enrichment (interaction score).
“GGCUAGAACUAGUGGAUCCCCCGGCGCCCGGCGGCUCGAGCCCGGGUAAGUUUAAAUAGUCUGCAUGCCGCCGGGCGCCAUGCCUGCAGGUCGACUCUAGAAAACAUG” was tested, and the binding signal [20] was 5.68 log2 enrichment (interaction score).
“GGCUAGAACUAGUGGAUCCCCCGGCGCCCGGCGGCUCGAGCCCGGGUAAGCGUAAAUAGUCUGCAUGCCGCCGGGCGCCAUGCCUGCAGGUCGACUCUAGAAAACAUG” was tested, and the binding signal [13] was 3.72 log2 enrichment (interaction score) and the binding signal [14] was 5.66 log2 enrichment (interaction score).
